Measured values from the supplement of paper PMC3334620.
The full ranking holds about 33,000 sequences; the median of “E-score (-0.5 to 0.5)” is about -0.0034, and the highest 2% start at about 0.25. Many of the other results were omitted from the sample, so the highest values are more common in it than they were.

The sequences below were run against T1, Yap3 (UniProt P38749) (assay: PBM E-score (8-mer binding enrichment) (E-score (-0.5 to 0.5)); higher = stronger / more preferred TF binding). Conditions: protein concentration: 100 nM; construct: GST-full length.
T1 sequence: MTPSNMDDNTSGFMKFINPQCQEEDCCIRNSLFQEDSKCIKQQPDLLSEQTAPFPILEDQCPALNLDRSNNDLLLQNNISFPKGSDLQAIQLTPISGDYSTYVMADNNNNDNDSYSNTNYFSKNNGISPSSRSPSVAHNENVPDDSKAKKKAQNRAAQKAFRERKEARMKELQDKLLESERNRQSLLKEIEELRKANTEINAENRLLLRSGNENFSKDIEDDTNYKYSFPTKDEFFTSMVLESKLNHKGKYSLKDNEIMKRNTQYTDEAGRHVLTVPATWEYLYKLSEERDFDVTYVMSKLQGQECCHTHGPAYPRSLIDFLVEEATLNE
Description: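 Universal 'all 10-mer' protein binding microarrays (Agilent AMADID 015681) probed with GST-tagged S. cerevisiae TFs (full-length or DBD) made by in vitro transcription/translation (PURExpress), about 100-200 nM. Bound TF was detected with fluorescent anti-GST. Each ungapped 8-mer (which stands for itself and its reverse complement) is scored by the PBM enrichment score (E-score), a modified Wilcoxon-Mann-Whitney statistic from -0.5 to +0.5, computed with the Universal PBM Analysis Suite. Scale: above 0.35 generally sequence-specific binding.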

| Sequence | PBM E-score |
| --- | --- |
| AACTCATT | 0.0581 |
| AACAGCAC | 0.0426 |
| AAGAAATT | 0.199 |
| AGTTTGCC | 0.175 |
| AACTTTAA | 0.234 |
| GACTAAAA | 0.0994 |
| ATGCGAAA | 0.13 |
| TTATAAAA | 0.256 |
| ATTGTCTG | 0.11 |
| GATAAAAC | 0.219 |
| ACGCCGCG | -0.0869 |
| AACCATAC | 0.0832 |
| GCATTGTA | -0.0355 |
| CATAATTC | 0.23 |
| GCGTTGCA | -0.112 |
| ATGATCGA | 0.0147 |
| ATTACAAG | 0.166 |
| CACAACTA | 0.262 |
| ACCAGTTG | 0.0294 |
| ACAAGGAT | 0.113 |
| GCCCAGCA | -0.301 |
| GAGGCACA | -0.0567 |
| CTTACTTA | 0.113 |
| CGCGACAA | 0.272 |
| ATATGATA | 0.264 |

| Sequence | PBM E-score |
| --- | --- |
| GTGATCGA | 0.282 |
| AATAGCGT | 0.195 |
| CATTAGCA | 0.0386 |
| ACTAGCAT | -0.0172 |
| AGTTACAC | 0.0567 |
| CAAATCCA | 0.151 |
| GTGTGATA | 0.203 |
| ATACTACC | 0.0377 |
| AATAAATG | 0.216 |
| AACTAGAT | 0.0716 |
| ACTACGTG | -0.166 |
| AATTATTC | 0.256 |
| CTAAATAA | 0.155 |
| TATACTGA | 0.295 |
| AAAGATCC | -0.0985 |
| GACTGCAA | -0.0662 |
| AAACGGAG | 0.0915 |
| AGAACAAT | 0.221 |
| TTCTGAAA | 0.145 |
| CATGATAA | 0.255 |
| CGTTTATA | 0.28 |
| AATACGTC | 0.188 |
| AAGTGGGT | 0.0584 |
| GCAACAAA | 0.193 |
| ATTATGCC | 0.119 |

| Sequence | PBM E-score |
| --- | --- |
| AAACATAC | 0.0457 |
| AACTGATT | -0.0243 |
| AGCAAACT | 0.158 |
| ACACGGAA | 0.0309 |
| AGAACAAA | 0.291 |
| ACTACCTG | 0.0736 |
| AAGCCAGC | -0.0187 |
| GTATGATA | 0.282 |
| AAACGGAC | -0.155 |
| GTCATTAA | 0.3 |
| TTCTAAAA | 0.0712 |
| CACATTAG | -0.0914 |
| ACAAATAT | 0.274 |
| AACAACAC | 0.303 |
| CAAAGTGA | 0.0818 |
| AGAAGGTA | 0.28 |
| ATGATTAG | 0.124 |
| GTTAATGA | 0.133 |
| GTAAAATA | 0.117 |
| CTCCCATC | 0.0634 |
| ATAATATG | 0.307 |
| GTTGTTCA | -0.0828 |
| ATAAAAAA | 0.187 |
| AATGCACG | -0.00779 |
| AGTAAATC | 0.159 |

| Sequence | PBM E-score |
| --- | --- |
| ATAAGGTG | -0.00609 |
| TAATATTA | 0.347 |
| CTGAGAAA | 0.0446 |
| ATATACAC | 0.171 |
| GATATTCA | 0.0491 |
| ATATATTG | 0.0595 |
| ATACCAAC | 0.202 |
| GACAAATC | 0.175 |
| ACCATCAC | 0.0126 |
| ACGCACGT | -0.206 |
| CTCAGACA | 0.087 |
| CTAATTAG | 0.347 |
| AGAGATCA | 0.0988 |
| GAATTTCC | 0.277 |
| GTTTGTCA | 0.133 |
| ACAACAGC | 0.0808 |
| TAATAACA | 0.189 |
| AATTTTAT | 0.266 |
| AGCCCAGA | -0.0938 |
| ACCCCTCT | -0.251 |
| CTGTAATA | 0.113 |
| ACGTAGTG | 0.0166 |
| CTACCTAA | 0.126 |
| TCAAAGAA | -0.0713 |
| ACAAAACG | 0.173 |

| Sequence | PBM E-score |
| --- | --- |
| ACTATATC | 0.227 |
| CTCATTAA | 0.0548 |
| ATTAGGTA | 0.167 |
| CTGTGGCC | -0.361 |
| AAAAAAAA | 0.244 |
| TACTGAAA | 0.273 |
| AAAGGCAA | 0.254 |
| ATATTTAA | 0.339 |
| AAGAACAC | 0.147 |
| CTCGGAAA | 0.0289 |
| CGGACTAG | -0.101 |
| CACAAATA | 0.152 |
| TAACGATA | 0.261 |
| TGTAGTAA | 0.128 |
| AATGTTGA | 0.0691 |
| CCAATTAC | 0.274 |
| GGTGGCGA | -0.0578 |
| TGGTATAA | 0.268 |
| ATTAATCA | 0.287 |
| ACGCACGC | 0.262 |
| ACCAGGTG | -0.245 |
| GGCCCCCC | -0.461 |
| CATCTACC | 0.145 |
| AAATCACC | 0.235 |
| ATAAATTA | 0.365 |

| Sequence | PBM E-score |
| --- | --- |
| CATTAATA | 0.193 |
| GAGCGTCC | -0.223 |
| TGACATAA | 0.3 |
| CGCACACG | -0.135 |
| TTACATAA | 0.416 |
| ATGTACCA | -0.0322 |
| GAATTGCA | 0.101 |
| GAAACGAC | 0.123 |
| ATTAATAC | 0.201 |
| CAAGGGTC | -0.0382 |
| GCTCCTTA | 0.0472 |
| GTATTAAA | 0.141 |
| ATAATCTA | 0.229 |
| TGAAAGAA | 0.297 |
| GGCGACAA | -0.181 |
| TCGATCCA | -0.0884 |
| AGAGGTAA | -0.0121 |
| ATCCGTTC | 0.057 |
| AGTAATAT | 0.295 |
| TATGTAAA | 0.262 |
| AATAATAC | 0.296 |
| GGACTGTA | -0.0642 |
| AACCAGGC | -0.00725 |
| AGGTATAA | 0.0868 |
| ATGCCGTC | -0.0725 |

| Sequence | PBM E-score |
| --- | --- |
| AATAATTG | 0.203 |
| ATATAAGA | 0.346 |
| CTATAGTA | 0.156 |
| GACTCATC | -0.108 |
| TGAAAGCA | 0.254 |
| AAATGAGT | 0.23 |
| AATTATGA | 0.278 |
| CCAATATA | 0.0353 |
| AACAGACG | -0.0301 |
| GAAAACGA | 0.00196 |
| AAGTATAT | 0.135 |
| CACTAATA | 0.225 |
| CCATTACG | 0.0884 |
| GAGTGGAA | 0.0318 |
| ATGACAAC | 0.189 |
| GTTACCAA | 0.221 |
| CACAACAA | 0.0683 |
| AGCGAGCC | -0.122 |
| CGACCCAG | -0.23 |
| ATACATCA | 0.207 |
| CTGACGTA | 0.0592 |
| AACAAAAG | 0.164 |
| GAAACGAA | 0.255 |
| GTCCTATA | -0.0462 |
